PubChem BioAssay (Tox21)
Several values for one entry are separate records, joined by “and”; a condition that tells them apart may be missing. Identical values can stand only once. Inconclusive results are not listed. Entries that show only a call come without a potency. Activity calls are given as the source filed them. Calls come from the whole dose curve; as a rule, active = well fitted cell-killing curve with a large enough effect in the repeat runs; inconclusive = weak or mixed curves, or effect the other way; inactive = flat fitted curve, though single readings scatter.

Experiment: qHTS assay to identify small molecule agonists of the androgen receptor (AR) signaling pathway in the presence of an antagonist - cell viability counter screen (AID 1259379); note: nearly all actives have a fitted effect of over 25% in size
Conditions: MDA-kb2 viability, CellTiter-Fluor, 16 h; series mostly up to 92.4 µM
Text: National Center for Advancing Translational Sciences [NCATS]
NIH Chemical Genomics Center [NCGC]
U.S. Environmental Protection Agency [EPA]
National Institutes of Environmental Health Sciences [NIEHS]
National Toxicology Program [NTP]
U.S. Food and Drug Administration [FDA]
Androgen receptor (AR) is an important member of nuclear receptor family. Its signaling plays a critical role in AR-dependent prostate cancer and other androgen related diseases. Considerable attention has been given in the past decades to develop methods to study and screen for the environmental chemicals that have the potential to interfere with metabolic homeostasis, reproduction, developmental and behavioral functions. Therefore AR binding assay for screening against androgen agonists and antagonists can be used to identify potential endocrine disruptors.
MDA-kb2 cells (from ATCC, deposited by Wilson et al.) are human breast carcinoma cells that were stably transfected with a luciferase reporter gene under control of the MMTV promoter that contains response elements for both androgen receptor (AR) and glucocorticoid receptor (GR). This particular screening for measuring luciferase reporter gene activity using MDA-kb2 cells against Tox21 10K library compounds is a confirmation study on agonist mode screening in the presence of AR-antagonist compound (Nilutamide) at 3.0uM final concentration. The cytotoxicity of the compounds was tested in parallel by measuring the cell viability using CellTiter-Fluor assay system (Promega, Madison, WI) in the same wells.
Tox21 Assay Protocol Summary:
MDA-kb2 cells (cells cultured without CO2) were dispensed at 3,000 cells/well in 4uL of culture medium into white wall/solid-bottom 1536-well plates (Corning Life Sciences, Corning, NY) using a Multidrop Combi (Thermo Fisher Scientific Inc., Waltham, MA) dispenser. The assay plates were incubated at 37C and 0% CO2 for 5hr. One uL of 3.0uM (final concentration) Nilutamide or assay buffer was added using two separate tips of Flying Reagent Dispenser (FRD, Aurora Discovery, San Diego, CA). Then 23nL of compounds dissolved in DMSO at 15 concentrations and positive controls were transferred to the assay plates using a Pintool station (Wako, San Diego, CA). The assay plates were incubated at 37C and 0% CO2 for 16 hr. After 15hr incubation at 37C, 1uL/well CellTiter-Fluor reagent (Promega Corporation) was added to each well of the assay plates using FRD. After 1hr incubation at 37C and 0% CO2, the fluorescence signal was measured using a ViewLux plate reader (PerkinElmer, Shelton, CT).
Potency is the fitted concentration of half-maximal effect.

Structure (SMILES)	Potency
CC(=O)/C=C/C1=C(C)CCCC1(C)C	inactive
NC(=O)N/N=C/c1ccc([N+](=O)[O-])o1	inactive
O=[N+]([O-])c1ccc(O)cc1	31.8 µM (active) and 48.6 µM (active) and 30.6 µM (active)
CC1=C(/C=C/C(C)=C/C=C/C(C)=C/C(=O)O)C(C)(C)CCC1	inactive
CC(=O)CCC(C)C	inactive
COCC(C)N (stereo not given)	inactive
Nc1cccc(N)c1	inactive
CCN1CCCC1=O	inactive
COC(=O)c1ccc(C=O)cc1	inactive
NC(=O)N1c2ccccc2C=Cc2ccccc21	inactive
CCCCCCCCCCCCCCCCCC(=O)OCC(O)CO (stereo not given)	inactive
O=C(O)CCCCC1CCSS1 (stereo not given)	inactive
C1CNCCN1	inactive
COc1cc2c(c(OC)c1OC)-c1ccc(OC)c(=O)cc1[C@@H](NC(C)=O)CC2	inactive
CCCCCCCCCCCCCC(=O)OC(C)C	inactive
COc1ccccc1O	inactive
Cc1c(N(C)CS(=O)(=O)O)c(=O)n(-c2ccccc2)n1C	inactive
CC(C)=CCC/C(C)=C/CO	inactive
Oc1cccc(O)c1	inactive
NC(=O)c1ccc([N+](=O)[O-])cc1Cl	inactive

Structure (SMILES)	Potency
CN(C)C=O	inactive
OC[C@@H](O)[C@@H](O)[C@H](O)[C@H](O)CO	inactive
COCCOCCOC	inactive
C#C[C@]1(O)CC[C@H]2[C@@H]3CCC4=CC(=O)CC[C@@H]4[C@H]3CC[C@@]21CC	inactive
CCCCOC(=O)CCCCCCCCC(=O)OCCCC	inactive
COC(=O)c1ccc(O)cc1	inactive
c1ccc2[nH]c(-c3cscn3)nc2c1	inactive
Cc1c(N(C)C)c(=O)n(-c2ccccc2)n1C	inactive
NC(N)=NC(N)=NCCc1ccccc1	48.3 µM (active) and 54.5 µM (active) and 26.6 µM (active)
Cc1cccc(Nc2cc(Cl)nc(SCC(=O)O)n2)c1C	inactive
Cn1cnc2c1c(=O)[nH]c(=O)n2C	inactive
COc1ccc(O)cc1	inactive
COc1ccccc1NC(=O)CC(C)=O	inactive
CCCCCCCC(=O)OCC(O)CO (stereo not given)	inactive
Nc1ccc(N=Nc2ccccc2)c(N)n1	48.8 µM (active) and 30.6 µM (active) and 15 µM (active)
CN(C)Cc1cc(CN(C)C)c(O)c(CN(C)C)c1	inactive
C=CC(=O)NC(C)(C)CS(=O)(=O)O	inactive
CCOC(=O)C(C)(C)Oc1ccc(Cl)cc1	inactive
COc1cc(O)c(C(=O)c2ccccc2)cc1S(=O)(=O)O	inactive
CC(C)(C)NCC(O)c1ccc(O)c(CO)c1 (stereo not given)	inactive
